From PubChem BioAssay come the findings set out here.

Assay [1] relates to TRPC4 beta (transient receptor potential cation channel C4), mouse. Kind of assay: activators of mouse TRPC4 channel, confirmation, cell-based, Fluo4 calcium, HEK293 TRPC4beta/mu-opioid, duplicates, 10 µM (AID 2426;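 active means fluorescence ratio normalized to control raised more than 50% in primary screen plus both repeat runs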). The note with it: Fluo4 calcium fluorescence, at 10 µM; stronger effect = higher value.
The test system of assay [2] is transient receptor potential cation channel C4 beta (TRPC4), mouse. Kind of assay: activators of mouse TRPC4 channel, confirmation, cell-based, second round, Fluo4, HEK293 TRPC4beta/mu-opioid, 1 µM (AID 2461;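 active means primary screen active and over 50% activation in each of two duplicate runs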). The note with it: Fluo4 calcium fluorescence, at 1 µM; stronger effect = higher value.
In assay [3] the test system is TRPC4 (transient receptor potential cation channel C4 beta), mouse. Nature of the assay: positive allosteric modulators of mouse TRPC4, confirmation, cell-based, second round, Fluo-4, HEK293 TRPC4beta/mu-opioid, 1 µM (AID 2554;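 active means primary screen hit whose fluorescence ratio, in both repeats, exceeds the weak agonist control mean by 3 SD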). The note with it: DAMGO EC20, Fluo-4 calcium flux, at 1 µM; stronger effect = higher value.
Assay [4] has as its system TRPC4 beta (transient receptor potential cation channel C4), mouse. Nature of the assay: positive allosteric modulators of mouse TRPC4, confirmation, cell-based, Fluo-4, HEK293 TRPC4beta/mu-opioid (AID 2555;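 active means primary screen hit whose calcium fluorescence ratio, in both repeats, exceeds the weak agonist control mean by 3 SD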). The note with it: DAMGO EC20, Fluo-4 calcium flux, at 10 µM; stronger effect = higher value.
In assay [5] the target is Short transient receptor potential channel 4 (Mus musculus) (UniProt Q9QUQ5). Kind of assay: inhibitors of mouse TRPC4 channel, confirmation, cell-based, Fluo4, HEK293 TRPC4beta/mu-opioid (AID 2636). Conditions: DAMGO, Fluo4 calcium flux, at 10 µM; stronger effect = higher value.
Sequence of Short transient receptor potential channel 4 (Mus musculus) (Q9QUQ5 whole entry, looked up): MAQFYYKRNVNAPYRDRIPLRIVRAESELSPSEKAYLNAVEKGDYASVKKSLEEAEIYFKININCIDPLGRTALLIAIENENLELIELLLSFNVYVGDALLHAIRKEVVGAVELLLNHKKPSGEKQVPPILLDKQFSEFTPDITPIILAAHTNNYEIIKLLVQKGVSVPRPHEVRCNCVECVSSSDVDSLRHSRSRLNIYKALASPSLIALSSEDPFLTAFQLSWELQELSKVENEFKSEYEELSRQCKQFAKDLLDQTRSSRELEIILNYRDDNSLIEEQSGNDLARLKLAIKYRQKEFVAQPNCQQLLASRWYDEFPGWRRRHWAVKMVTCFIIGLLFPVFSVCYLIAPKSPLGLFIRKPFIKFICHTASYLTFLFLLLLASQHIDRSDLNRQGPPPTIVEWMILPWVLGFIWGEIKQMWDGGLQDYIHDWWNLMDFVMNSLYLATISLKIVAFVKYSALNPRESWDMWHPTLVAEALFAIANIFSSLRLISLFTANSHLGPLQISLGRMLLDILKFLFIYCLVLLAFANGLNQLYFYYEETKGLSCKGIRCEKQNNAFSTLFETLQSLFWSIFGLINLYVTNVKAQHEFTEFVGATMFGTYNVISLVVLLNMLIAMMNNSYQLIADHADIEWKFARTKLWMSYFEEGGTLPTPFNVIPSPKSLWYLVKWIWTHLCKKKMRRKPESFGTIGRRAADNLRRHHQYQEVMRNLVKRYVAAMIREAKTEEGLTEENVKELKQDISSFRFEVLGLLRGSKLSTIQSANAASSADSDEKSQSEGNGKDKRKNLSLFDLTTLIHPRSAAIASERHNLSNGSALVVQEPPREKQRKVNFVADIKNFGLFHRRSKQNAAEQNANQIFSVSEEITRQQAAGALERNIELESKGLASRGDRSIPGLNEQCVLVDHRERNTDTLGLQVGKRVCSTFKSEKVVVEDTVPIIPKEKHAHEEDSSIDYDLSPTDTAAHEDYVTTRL
Assay [6] has the same target. Kind of assay: inhibitors of mouse TRPC4 channel, confirmation, cell-based, second round, Fluo4, HEK293 TRPC4beta/mu-opioid, 1 µM (AID 2637;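 active means calcium signal ratio cut to more than 3 SD under the fully stimulated control mean yet still positive, in both repeats and the primary screen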). Conditions: Fluo4 calcium flux, DAMGO, at 1 µM; stronger effect = higher value.
Assay [7] has the same target. Nature of the assay: mouse TRPC4 channel activators, dose response, cell-based, HEK293 TRPC4/mu-opioid, Fluo-4 calcium (AID 434937;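 active means primary screen activator hit with a dose response curve and TRPC4 channel activation at any tested dose; inactive means no activation, no dose response, or not a primary hit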).
Assay [8] has the same target. Nature of the assay: TRPC4 positive allosteric modulators, dose response, cell-based, HEK293 TRPC4/mu-opioid, Fluo-4 calcium, EC20 DAMGO (AID 434941;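 active means earlier screen potentiator hit that boosts the TRPC4 ion channel at some dose, with a dose response; inactive means no potentiation, no dose response, or not a prior hit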;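 further: calcium entry triggered by an EC20 dose of DAMGO at the co-expressed mu-opioid receptor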).
For assay [9] the target is unchanged. Kind of assay: mouse TRPC4 channel inhibitors, dose response, cell-based, HEK293 TRPC4/mu-opioid, Fluo-4 calcium (AID 434942;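 active means primary screen inhibitor hit that blocks the TRPC4 channel at some tested dose, yielding a dose curve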).
Assay [10] concerns the target Short transient receptor potential channel 6 (Mus musculus) (UniProt Q61143). Nature of the assay: inhibition of mouse TRPC6 channel, confirmation, selectivity assay for TRPC4 inhibitor project, cell-based, HEK293, membrane potential dye, duplicate (AID 434948;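 active means active in primary screen and both duplicates, each dropping signal beyond three positive-control SD with fluorescence still positive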). Conditions: HEK293 TRPC6, membrane potential dye fluorescence, at 10 µM, stimulated with maximal-effect acetylcholine; stronger effect = higher value.

For assay [11] the target is unchanged. Kind of assay: activation of mouse TRPC6 channel, confirmation, selectivity assay for TRPC4 activator project, cell-based, HEK293, membrane potential dye, duplicate (AID 434950;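 active means membrane potential signal rise above negative control mean plus 3 SD in both duplicates, also active in the earlier TRPC4 screen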;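 on activation: 0% = buffer only wells and 100% = acetylcholine maximal-effect wells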). Conditions: HEK293 TRPC6, membrane potential fluorescence, at 10 µM; stronger effect = higher value.
The target is the same in assay [12]. Nature of the assay: TRPC6 potentiation by TRPC4 potentiator hits, confirmation, selectivity assay for TRPC4 potentiator project, HEK293 cells, membrane potential dye, duplicate (AID 434952;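 active means compound raising the membrane signal above positive-control mean plus 3 SD in both repeats, and a primary screen hit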). Conditions: HEK293 TRPC6, membrane potential dye fluorescence, at 10 µM, maximal acetylcholine added after compound; stronger effect = higher value.
The target in assay [13] is Short transient receptor potential channel 4 (Mus musculus) (UniProt Q9QUQ5). Kind of assay: calcium flux activators in TRPC4/5HT1a cells, counter-screen for TRPC4 activator project, cell-based, second counter screen, HEK293 TRPC4/5HT1a, Fluo-4 (AID 434977;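 active means calcium signal rise above buffer-control mean plus 5 SD in both duplicates, and also a hit in the primary screen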). The note with it: Fluo-4 calcium flux, at 10 µM; stronger effect = higher value.
Assay [14] in a line: calcium flux inhibitors in TRPC4/5HT1a cells, confirmation, counter-screen for TRPC4 inhibitor project, cell-based, second counter screen, HEK293 TRPC4/5HT1a, Fluo-4 (AID 434978;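 active means primary screen active whose calcium signal fell more than 3 SD beyond the full-serotonin control mean in both duplicate plates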;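 on outcome: serotonin given first at submaximal then at maximal dose after compound preincubation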). The note with it: Fluo-4 calcium flux, at 10 µM, serotonin added to trigger calcium flux; stronger effect = higher value.
The test system of assay [15] is TRPC4 (mouse), co-expressed with 5HT1a in HEK293. Kind of assay: calcium flux potentiators in TRPC4/5HT1a cells, confirmation, counter-screen for TRPC4 potentiator project, cell-based, second counter screen, HEK293 TRPC4/5HT1a, Fluo-4 (AID 434979;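 active means signal rise over 3 SD above mean of control wells given weak agonist, in both repeats and first screen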). Conditions: Fluo-4 calcium flux, at 10 µM, serotonin added at its EC20 dose; stronger effect = higher value.
A short description of assay [16]: calcium flux activation in mu-opioid HEK293 cells, confirmation, counter-screen for TRPC4 activator project, cell-based, HEK293 mu-opioid receptor line (AID 449723;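 active means hit in primary screen, with calcium signal over 5 SD above buffer well mean in both duplicates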;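 further: counter screen cells carry the mu-opioid receptor alone and lack TRPC4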). The note with it: Fluo-4 calcium fluorescence, at 10 µM; stronger effect = higher value.
Assay [17] can be described thus: calcium flux enhancement in mu-opioid HEK293 cells, confirmation, counter-screen for TRPC4 allosteric potentiator project, cell-based, HEK293 mu-opioid receptor line (AID 449724;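 active means calcium signal rise more than 3 SD above the low-dose agonist control mean, in both duplicate plates and the primary screen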;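 further: HEK293 cells carrying mu-opioid receptor only with no TRPC4 channel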). Conditions: Fluo-4 calcium flux, at 10 µM, compound added before EC20 DAMGO stimulus; stronger effect = higher value.

For part of these data: Potency and affinity values are given separately. The source made the active and inactive calls.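 How the source made its calls, unless noted: active means calcium signal cut by more than 3 SD below the full-agonist control yet still positive, in both repeats and the earlier primary screen; inactive means the rest.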

Sequence of Short transient receptor potential channel 6 (Mus musculus) (Q61143 whole entry, looked up): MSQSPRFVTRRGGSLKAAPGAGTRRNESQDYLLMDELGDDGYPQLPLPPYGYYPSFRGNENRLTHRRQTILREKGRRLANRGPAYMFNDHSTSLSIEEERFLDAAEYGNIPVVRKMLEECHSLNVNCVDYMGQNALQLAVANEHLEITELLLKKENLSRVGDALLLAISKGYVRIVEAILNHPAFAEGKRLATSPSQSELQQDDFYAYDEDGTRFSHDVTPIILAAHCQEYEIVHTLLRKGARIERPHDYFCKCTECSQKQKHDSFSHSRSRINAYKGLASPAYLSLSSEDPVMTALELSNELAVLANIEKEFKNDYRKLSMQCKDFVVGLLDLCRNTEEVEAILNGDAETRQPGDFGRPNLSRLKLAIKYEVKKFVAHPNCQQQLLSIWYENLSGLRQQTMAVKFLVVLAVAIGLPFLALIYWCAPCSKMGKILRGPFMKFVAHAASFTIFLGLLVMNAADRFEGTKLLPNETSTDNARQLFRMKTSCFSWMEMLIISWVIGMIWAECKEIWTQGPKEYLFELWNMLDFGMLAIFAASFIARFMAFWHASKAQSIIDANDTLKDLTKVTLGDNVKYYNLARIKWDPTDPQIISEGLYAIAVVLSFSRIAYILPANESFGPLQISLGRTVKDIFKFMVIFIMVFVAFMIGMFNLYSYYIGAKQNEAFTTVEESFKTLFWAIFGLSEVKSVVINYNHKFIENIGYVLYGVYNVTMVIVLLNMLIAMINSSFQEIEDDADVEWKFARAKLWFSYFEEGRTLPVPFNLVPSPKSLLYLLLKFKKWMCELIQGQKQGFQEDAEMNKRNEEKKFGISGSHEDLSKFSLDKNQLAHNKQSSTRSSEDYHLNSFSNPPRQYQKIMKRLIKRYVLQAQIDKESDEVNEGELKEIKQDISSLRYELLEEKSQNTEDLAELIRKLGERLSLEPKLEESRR

For the molecule `CC(C)c1ccccc1NC(=S)NN(Cc1ccccc1)c1ccccc1`, the result in assay [1], in assay [2], in [3], in assay [5], in assay [6] and in assay [7] was inactive. Besides, the outcome in assay [8], in assay [9], in [10], in [11], in [12] and in assay [13] was inactive. The result in assay [14], in assay [16] and in assay [17] was inactive. For the same molecule, the figures for the potentiation in [4] and in [15] were 10% (active) and 43.9% (active), respectively.
As for `c1ccc2c(c1)[nH]c1c(N3CCCC3)ncnc12`, the outcome in assay [1], in [2], in assay [3], in [4], in assay [5] and in assay [6] was inactive. For the same molecule, the outcome in [7], in assay [8], in assay [9], in [10], in assay [11] and in assay [12] was inactive. Further, the outcome in assay [13], in assay [14], in [15], in assay [16] and in [17] was inactive.
As to `CC(C)CN(C(=O)COC(=O)COc1ccc2ccccc2c1)c1c(N)n(Cc2ccccc2)c(=O)[nH]c1=O`, the outcome in assay [1], in assay [2], in assay [3], in [4], in assay [5] and in assay [6] was inactive. The result in assay [7], in [8], in assay [9], in assay [10], in assay [11] and in [12] was inactive. Moreover, the outcome in [13], in assay [14], in assay [16] and in assay [17] was inactive. Besides, in [15], the potentiation was 14.7% (active).
For the molecule `O=[N+]([O-])c1ccc(C[n+]2cccc(O)c2)cc1`, the result in [1], in [2], in assay [3], in assay [4], in assay [5] and in assay [6] was inactive. Further, the result in assay [7], in assay [8], in assay [9], in [10], in assay [12] and in assay [13] was inactive. Moreover, the outcome in assay [14], in assay [15], in assay [16] and in assay [17] was inactive. Also, the activation in assay [11] is 28.5% (active).
As for `C(=N\N(Cc1ccccc1)c1ccccc1)/c1cccnc1`, the result in assay [1], in assay [2], in [3], in [4], in assay [6] and in assay [7] was inactive. For the same molecule, the result in assay [8], in [9], in [10], in [11], in [12] and in assay [13] was inactive. For the same molecule, the outcome in assay [15], in [16] and in assay [17] was inactive. In addition, the inhibition was 63% (active) in assay [5] and 40.3% (active) in [14].
For `COc1ccc(CCn2c(=S)[nH]c3cc(C(=O)N4CCOCC4)ccc3c2=O)cc1OC`, the outcome in assay [1], in [2], in assay [3], in [4], in assay [5] and in assay [6] was inactive. For the same molecule, the result in [7], in assay [8], in [9], in [10], in assay [11] and in assay [12] was inactive. The result in [13], in [14], in [15], in assay [16] and in [17] was inactive.
For `Cc1ccc(Nc2c(N)c(=O)oc3ccccc23)cc1`, the result in assay [1], in [2], in assay [3], in assay [4], in [5] and in [6] was inactive. The result in assay [7], in assay [8], in [9], in assay [10], in assay [11] and in [12] was inactive. Also, the outcome in [13], in assay [14], in assay [16] and in assay [17] was inactive. In addition, the potentiation in assay [15] is 33% (active).
On to `CCN1CCCC(OC(=O)c2cc(-c3ccccc3Cl)nc3ccccc23)C1` (stereo not given), for which the result in assay [1], in [2], in assay [3], in assay [4], in assay [5] and in assay [6] was inactive. Besides, the outcome in assay [7], in assay [8], in assay [9], in assay [10], in [11] and in assay [12] was inactive. Further, the outcome in [13], in [14], in assay [16] and in assay [17] was inactive. The potentiation in [15] is 9.46% (active).
In the case of `O=C(Nc1ccc(F)cc1)Nc1cc(S(=O)(=O)N2CCOCC2)ccc1N1CCCC1`, the outcome in assay [1], in assay [2], in assay [3], in assay [5], in assay [6] and in assay [7] was inactive. Besides, the result in [8], in assay [9], in [10], in assay [11], in assay [12] and in [13] was inactive. The result in assay [14], in assay [16] and in assay [17] was inactive. Further, the potentiation in assay [4] was 53% (active); in [15], 33% (active).
With `O=C(Cc1ccccc1)Nc1cccc(NC(=O)c2cccs2)c1`, the result in assay [1], in assay [2], in assay [3], in assay [4], in [5] and in [6] was inactive. Moreover, the outcome in assay [7], in assay [8], in assay [9], in assay [10], in assay [11] and in assay [12] was inactive. For the same molecule, the result in [13], in assay [14], in assay [15], in [16] and in assay [17] was inactive.
As to `CC(C)c1ccc(OCc2ccc(C(=O)N3CCCC3)o2)cc1`, the result in assay [1], in assay [2], in assay [3], in assay [5], in assay [6] and in assay [7] was inactive. The result in assay [8], in assay [9], in assay [10], in [11], in [12] and in assay [13] was inactive. In addition, the outcome in assay [14], in [15], in [16] and in assay [17] was inactive. The potentiation in assay [4] was 39% (active).
Turning to `COc1cc(COCC(O)CN2CCN(CCN3C(=O)c4cccc5cccc(c45)C3=O)CC2)cc(OC)c1OC` (stereo not given), the outcome in [1], in assay [2], in [3], in [4], in [5] and in assay [6] was inactive. Moreover, the result in assay [7], in assay [8], in [9], in [10], in assay [11] and in assay [12] was inactive. The outcome in [13], in [14], in [15], in [16] and in assay [17] was inactive.
As for `O=C(NCc1ccccc1)c1ccc(S(=O)(=O)Nc2cccc(C(F)(F)F)c2)cc1`, the result in assay [1], in assay [2], in [3], in assay [5], in assay [6] and in [7] was inactive. Also, the result in assay [8], in assay [9], in assay [10], in assay [11], in [12] and in assay [13] was inactive. For the same molecule, the result in assay [14], in assay [16] and in [17] was inactive. The potentiation in assay [4] was 46% (active); in assay [15], 44.3% (active).
On to `Cc1cc2cc(CN(Cc3cccs3)C(=S)NCc3ccco3)c(=O)[nH]c2cc1C`, for which the result in [1], in assay [2], in assay [3], in assay [4], in assay [5] and in [6] was inactive. Besides, the result in [7], in assay [8], in assay [9], in assay [10], in assay [11] and in assay [12] was inactive. The result in assay [13], in [14], in [15], in [16] and in assay [17] was inactive.
Regarding `CN1CCN(S(=O)(=O)c2ccc(Br)c3ccccc23)CC1`, the outcome in assay [1], in assay [2], in [3], in assay [4], in assay [5] and in [6] was inactive. Further, the result in assay [7], in assay [8], in [9], in assay [10], in [11] and in assay [12] was inactive. Also, the result in assay [13], in assay [14], in assay [16] and in assay [17] was inactive. The potentiation in [15] was 26.5% (active).
